The panel holds about 83,000 compounds, 20% with a hit somewhere; the sample as a whole holds those more often.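 Single-dose data. Exposure time 48 hours. Values below 10 considered active.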 Values without a mark were called inactive. The source made the active and inactive calls.
Columns and labels:
Assay in all cases: NCI-60 one-dose screen, 48 h (100 = growth as untreated, 0 = no growth, -100 = all killed)
Details in all cases: 10 µM unless noted
[1] = system: DU-145 prostate
[2] = system: K-562 leukemia
[3] = system: MALME-3M melanoma
[4] = system: MDA-MB-231 breast
[5] = system: RXF 393 renal
[6] = system: SF-268 CNS
[7] = system: SF-295 CNS
[8] = system: SF-539 CNS
[9] = system: UACC-257 melanoma
[10] = system: M14 melanoma

Compound: C=CC[Se]C(=O)Cc1c(C)n(C(=O)c2ccc(Cl)cc2)c2ccc(OC)cc12
- growth [1]: -35.6% (active)
- growth [2]: 25.9%
- growth [3]: -23.4% (active)
- growth [4]: -56% (active)
- growth [5]: -57.5% (active)
- growth [6]: 15.3%
- growth [7]: -28.8% (active)
- growth [8]: -89.5% (active)
- growth [9]: -34.8% (active)
- growth [10]: -35.4% (active)

Compound: CC(=O)Oc1ccc(C)cc1C
- growth [1]: 110%
- growth [2]: 101%
- growth [3]: 104%
- growth [4]: 104%
- growth [5]: 114%
- growth [6]: 104%
- growth [7]: 106%
- growth [8]: 99%
- growth [9]: 106%
- growth [10]: 103%

Compound: Cn1c(I)c(C#CCO[Si](C)(C)C(C)(C)C)c(=O)[nH]c1=O
- growth [1]: 99.9%
- growth [2]: 2.55% (active)
- growth [3]: -51.2% (active)
- growth [4]: 91.5%
- growth [5]: -15.3% (active)
- growth [6]: 105%
- growth [7]: 101%
- growth [8]: 104%
- growth [9]: 96.6%
- growth [10]: 83.1%

Compound: CN(C)S(=O)(=O)c1cccc(C(=O)Nc2nc(-c3ccc(F)c(F)c3)cs2)c1
- growth [1]: 70.7%
- growth [2]: 39.4%
- growth [3]: 90.9%
- growth [4]: 69.4%
- growth [5]: 55.1%
- growth [6]: 88.9%
- growth [7]: 49.3%
- growth [8]: 66.4%
- growth [9]: 42.5%
- growth [10]: 60.8%

Compound: CC(=O)O[C@@H]1C[C@]2(C(C)C)O[C@@]1(C)[C@@H]1CCC(C)=C1[C@@H]2OC(=O)/C=C/c1ccccc1
- growth [1]: 101%
- growth [2]: 81.7%
- growth [3]: 86.4%
- growth [4]: 84.1%
- growth [5]: 30.8%
- growth [6]: 80.8%
- growth [7]: 92.1%
- growth [8]: 101%
- growth [9]: 90.5%
- growth [10]: 93.6%

Compound: COc1ccc(-c2ccc(-c3ccc(C(=N)N)cc3)s2)cc1Cl
- growth [1]: -87.5% (active)
- growth [2]: -36.8% (active)
- growth [3]: 57.5%
- growth [4]: -60.7% (active)
- growth [5]: 60.7%
- growth [6]: 20%
- growth [7]: -37.5% (active)
- growth [8]: -59% (active)
- growth [9]: 88.1%
- growth [10]: 38.6%

Compound: O=C(CSc1oc(-c2ccccc2)nc1S(=O)(=O)c1ccccc1)Nc1ccc(F)cc1
- growth [1]: 110%
- growth [2]: 75.4%
- growth [3]: 56.4%
- growth [4]: 75.6%
- growth [5]: 90.5%
- growth [6]: 85.7%
- growth [7]: 73.4%
- growth [8]: 65.6%
- growth [9]: 92.5%
- growth [10]: 90.2%

Compound: N#Cc1ccc(O)c(C2=NCC(c3cccc(Oc4ccccc4)c3)O2)c1 (stereo not given)
- growth [1]: 39.4%
- growth [2]: 7.33% (active)
- growth [3]: 37.3%
- growth [4]: 24.6%
- growth [5]: 61.8%
- growth [6]: 23.1%
- growth [7]: 30.9%
- growth [8]: 23.6%
- growth [9]: 6.96% (active)
- growth [10]: -4.77% (active)

Compound: N#CC(C#N)N=Nc1ccc(Br)cc1
- growth [1]: 38.5%
- growth [2]: 12.5%
- growth [3]: 12.1%
- growth [4]: 18.5%
- growth [5]: 87.4%
- growth [6]: 90.2%
- growth [7]: 95.7%
- growth [8]: 30.4%
- growth [9]: 10%
- growth [10]: 42.9%

Compound: Cc1ccc(Nn2c(SCC(=O)Nc3nc(-c4ccccc4)cs3)nc(C)c2C)cc1
- growth [1]: 83.4%
- growth [2]: 37.7%
- growth [3]: 92%
- growth [4]: 46%
- growth [5]: 61.5%
- growth [6]: 81.7%
- growth [7]: 46.1%
- growth [8]: 73.7%
- growth [9]: 54.1%
- growth [10]: 77%

Compound: N#Cc1c(-c2ccc(Cl)cc2)c(C#N)c2c(C#N)c(N)nn2c1N
- growth [1]: 84%
- growth [2]: 89.3%
- growth [3]: 106%
- growth [4]: 71.3%
- growth [5]: 79.7%
- growth [6]: 83.7%
- growth [7]: 83.3%
- growth [8]: 78%
- growth [9]: 89.2%
- growth [10]: 103%

Compound: CCOC(=O)c1ccc(NC(=O)c2nc(-c3cc(OC)c(OC)c(OC)c3)n(-c3ccc(Cl)cc3)n2)cc1
- growth [1]: 102%
- growth [2]: 85.7%
- growth [3]: 91.4%
- growth [4]: 69.4%
- growth [5]: 86.3%
- growth [6]: 84%
- growth [7]: 96.9%
- growth [8]: 97%
- growth [9]: 96.5%
- growth [10]: 97.6%

Compound: Cn1cc(-c2nonc2-c2cn(C)c3ccccc23)c2ccccc21
- growth [1]: 16.3%
- growth [2]: 9.77% (active)
- growth [3]: 53.4%
- growth [4]: 23.2%
- growth [5]: 1.39% (active)
- growth [6]: 48.1%
- growth [7]: 17.5%
- growth [8]: -21.6% (active)
- growth [9]: 65.7%
- growth [10]: 6.28% (active)

Source: PubChem BioAssay (NCI)
